# Experimental data published in PubChem BioAssay (NCI).
# About 83,000 compounds went through this panel and 20% of them were active in at least one assay; those are over-represented in the sample as a whole.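 Activity criterion: percent growth below 10, measured after cells in 96-well plates were exposed to a single compound concentration for 48 hours.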 Values without a mark were called inactive. The source made the active and inactive calls.
# Experiments:
# Test in all cases: NCI-60 one-dose screen, 48 h (100 = growth as untreated, 0 = no growth, -100 = all killed)
# Settings in all cases: 10 µM unless noted
# [1] = tested on: NCI-H23 lung
# [2] = tested on: NCI-H226 lung
# [3] = tested on: NCI-H322M lung
# [4] = tested on: HOP-62 NSCLC
# [5] = tested on: NCI-H460 lung
# [6] = tested on: HOP-92 NSCLC
# [7] = tested on: NCI-H522 lung
# [8] = tested on: A549/ATCC NSCLC
# [9] = tested on: 786-0 renal
# [10] = tested on: COLO 205 colon
SMILES,growth [1],growth [2],growth [3],growth [4],growth [5],growth [6],growth [7],growth [8],growth [9],growth [10]
Cc1c(O)c(=O)n(-c2ccccc2)n1C,101%,100%,108%,100%,118%,96.3%,110%,105%,101%,111%
O=c1c2sc3ccccc3c2nnn1-c1ccc(F)c(Cl)c1,73%,34.3%,49.4%,-15% (active),10.4%,-1.07% (active),64.5%,30.3%,31.9%,41.9%
Fc1ccc(-c2nnc(N3CCOCC3)c3ccccc23)cc1,111%,97.2%,94.2%,97.1%,103%,103%,101%,102%,105%,89.6%
O=C1Cc2c([nH]c3ccc([N+](=O)[O-])cc23)-c2ccccc2N1,2.05% (active),27.1%,18.3%,17.8%,6.76% (active),-17.1% (active),0.987% (active),18.5%,7.56% (active),-58.1% (active)
O=C(NCC(c1ccsc1)N1CCCCCC1)c1ccc(C(F)(F)F)cc1 (stereo not given),93%,91.9%,99.9%,113%,100%,99%,92.8%,96.5%,96.9%,102%
CCOCC(O)(c1ccc(Cl)cc1)c1ccc(Cl)cc1,95.1%,113%,93.9%,115%,107%,107%,89.4%,83.2%,104%,111%
Cc1nc([C@H]2CC[C@H]3[C@@H]4CCC5=CC(=O)CC[C@]5(C)[C@H]4CC[C@]23C)cs1,49.9%,76.9%,116%,104%,41.5%,85%,22%,63.3%,62.7%,97.5%
Cc1nc2ccc(Nc3nc(NCCN4CCOCC4)nc(Nc4ccc(F)cc4)n3)cc2n1Cc1ccccc1,67%,72.1%,64.1%,47.8%,29.4%,30.3%,58.7%,46.3%,4.17% (active),1.19% (active)
Clc1ccc(Nc2ncnc3c2sc2ncccc23)c(Cl)c1,14.9%,43.6%,45.1%,1.95% (active),10.1%,22.3%,31.8%,26.8%,17.2%,27.6%
COc1ccccc1NC(=O)OCC12COCN1COC2,100%,99%,107%,104%,104%,105%,100%,92.9%,103%,108%
CCCCOc1ncnc2nc[nH]c12,100%,94.2%,101%,96.1%,113%,101%,100%,99.3%,97.1%,110%
O=C(Cn1nncc1CN1C(=O)CSC1=O)Nc1ccc(F)cc1,97.3%,95.7%,102%,97.2%,103%,104%,93.5%,102%,102%,107%
O=C(O)Cn1ccc2ccccc21,100%,110%,100%,79.9%,103%,88.2%,77.7%,99.4%,101%,153%
COc1ccc(/C(=C\c2ccc3c(c2)OCO3)C(=O)Nc2nc3ccc(F)cc3s2)cc1OC,93.2%,87.1%,87.3%,92.8%,105%,93.6%,94.2%,99.7%,92.1%,106%
CCOC(=O)NNc1cccc(Cl)c1,93.8%,84.7%,104%,103%,103%,87.5%,96.6%,107%,112%,123%
C#CC[C@@H]1C[C@]2(C)[C@H]3CC=C4[C@H]5[C@@H](C)[C@H](C)CC[C@]5(C(=O)NCCCCCCCCN)CC[C@@]4(C)[C@]3(C)CC[C@H]2C(C)(C)[C@H]1OC(C)=O,79.3%,94.6%,80.4%,104%,-63.8% (active),53.1%,-1.25% (active),46.5%,80.6%,-23.4% (active)
O=C(Nc1ccccc1Cl)Oc1ccc2ccccc2c1,91.3%,88.2%,109%,92.9%,102%,101%,79.6%,94.9%,90.9%,118%
Fc1cnccc1-c1nc2ccc3[nH]ncc3c2c2c1CCCC2,31.9%,30%,29.5%,21%,25.8%,40.7%,18.8%,14.6%,28.1%,17.6%
CN(C)c1ccc(N2Cc3ccccc3OC3=C2C(=O)c2c(O)ccc(O)c2C3=O)cn1,-36.7% (active),6.21% (active),-7.76% (active),-45.8% (active),1.55% (active),-65.2% (active),-54.2% (active),-19.7% (active),-88.9% (active),-81.9% (active)
C=C(C)C1CCC2(C(=O)O)CCC3(C)C(CCC4C5(C)CCC(O)C(C)(C)C5CCC43C)C12 (stereo not given),-50.3% (active),33.2%,6.5% (active),-59.1% (active),-22.5% (active),-26.2% (active),1.49% (active),-53.5% (active),-66.5% (active),-45.3% (active)
NC(=O)Nc1ccc2ncnc(Nc3cccc(O)c3)c2c1,100%,102%,83.5%,92.8%,108%,78%,102%,93.5%,92.6%,94.7%
COc1ccccc1/C=N\NC(=S)Nc1ccc(F)cc1,72.5%,90.9%,96%,79.8%,80.5%,71%,38.1%,68%,93.6%,91.9%
CC1=C(C(=O)Nc2ccc(F)cc2)C(c2ccc(C)cc2)C2=C(CC(C)(C)CC2=O)N1 (stereo not given),93.4%,89.8%,103%,91.5%,90.8%,68.4%,91.2%,92.4%,97.2%,105%
COc1cc(C2CC(c3cccc(Nc4ccnc5cc(Cl)ccc45)c3)=NN2c2ccc(Cl)cc2)cc(OC)c1OC (stereo not given),73.8%,70.6%,81.4%,76.7%,36.4%,37.5%,40.6%,57%,54.5%,80.9%
COc1cc(OC)cc(-c2n/c(=C\c3c(O)[nH]c4ccc(Cl)cc34)cc3c2=Nc2ccccc2-3)c1,34%,84.3%,93.2%,72.5%,43.3%,92.6%,60.7%,58.5%,39.3%,90.5%
C[C@@H]1C[C@H](N)C[C@H](c2ccncc2NC(=O)c2ccc(F)c(-c3c(F)cccc3F)n2)C1,73.3%,53.6%,71%,49.1%,62.5%,10.4%,46.4%,48.7%,56.1%,-33.4% (active)
Clc1ccc2c(c1)-n1cccc1C(c1ccc3ccccc3c1)=NC2,74.4%,146%,122%,101%,96.7%,89.6%,41.3%,121%,88.7%,102%
